Experimental findings from PubChem BioAssay (NCI) are described below.

This is part of a sample that, as a whole, favours compounds with a hit. Of some 83,000 tested, about 20% had one in any assay.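 A percent growth of 40 corresponds to 60% growth inhibition; 0 means no net growth; -100 means all cells died. Active threshold: below 10.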 Values without a mark were called inactive. Activity calls are given as the source filed them.

Holding throughout (assay): NCI-60 one-dose screen, 48 h (100 = growth as untreated, 0 = no growth, -100 = all killed)
What all share (conditions): 10 µM unless noted

Experiment [1] concerns K-562 leukemia.
The test system of experiment [2] is MALME-3M melanoma.
The test system of experiment [3] is MDA-MB-231 breast.
The test system of experiment [4] is RXF 393 renal.
The subject of experiment [5] is SF-268 CNS.
For experiment [6], the system named is SF-295 CNS.
Experiment [7] has as its system SF-539 CNS.
The test system of experiment [8] is UACC-257 melanoma.
Experiment [9] deals with M14 melanoma.
The test system of experiment [10] is HCT-15 colon.
Experiment [11] concerns HT29 colon.
In experiment [12] the test system is SNB-19 CNS.
The test system of experiment [13] is U251 CNS.
For experiment [14], the system named is PC-3 prostate.
Experiment [15] relates to SK-MEL-5 melanoma.
Experiment [16] has as its system UACC-62 melanoma.
The subject of experiment [17] is LOX IMVI melanoma.
The subject of experiment [18] is SK-MEL-28 melanoma.
Experiment [19] relates to SNB-75 CNS.

Consider `CCN(CC)c1ccc2nc3c4ccccc4c(=O)cc-3n(-c3ccccc3)c2c1`, for which the growth in experiment [1] was 6.09% (active); in [2] it was -32.3% (active); in experiment [3], -24.1% (active); in experiment [4], 6.05% (active); in [5], 15.5%; in experiment [6], -36.7% (active). Further, the growth in experiment [7] is -30% (active); in experiment [8], -15.8% (active); in experiment [9], -56.8% (active); in [10], 5.16% (active); in experiment [11] it was 6.55% (active); in [12], 23.6%. Further, the growth was 18.9% in experiment [13]; 6.03% (active) in experiment [14]; -98.1% (active) in experiment [15]; -8.44% (active) in experiment [16]; -23.2% (active) in experiment [17]; 9.68% (active) in experiment [18].
Turning to `CCCCCCCCCCCC1=NC(C)(C)CN1C(C)(C)CO`, the growth in experiment [1] is 57.6%; in [2], 62.7%; in experiment [3], 57.7%; in [4], 56.3%; in [5], 69.1%; in experiment [6], 90.3%. Besides, the growth in [7] is 57.9%; in experiment [8], -23.4% (active); in [9] it was -84.4% (active); in experiment [10], 8.9% (active); in experiment [11], -29.3% (active); in experiment [19] it was 49.3%. In addition, the growth was 114% in [12]; 21.4% in experiment [13]; 54.9% in [14]; 8.52% (active) in experiment [15]; -69.5% (active) in experiment [16]; -35.1% (active) in [17]. Besides, in experiment [18], the growth is -5.89% (active).
Turning to `Clc1ccccc1Nc1nnc(-c2ccncc2)s1`, the growth in experiment [1] was 101%; in [2], 109%; in [3], 108%; in experiment [4], 107%; in experiment [5] it was 105%; in experiment [6], 88.7%. The growth in [7] is 108%; in experiment [8], 108%; in experiment [9], 104%; in experiment [10], 112%; in experiment [11], 105%; in experiment [19], 106%. Moreover, the growth in [12] was 99.8%; in [13], 103%; in experiment [14], 97.2%; in [15] it was 97.7%; in [16], 95.3%; in experiment [17], 110%. Further, the growth in [18] was 100%.
For the compound `CSCCC1NC(=O)C(C(C)=Nc2ccccc2)=C1O` (centres undefined), the growth was 124% in experiment [1]; 112% in [2]; 109% in experiment [3]; 109% in experiment [4]; 111% in experiment [5]; 97.7% in experiment [6]. Moreover, the growth in experiment [7] was 119%; in experiment [8] it was 113%; in experiment [9], 103%; in experiment [10], 117%; in experiment [11], 108%; in [19], 88.6%. In addition, the growth is 116% in experiment [12]; 111% in experiment [13]; 92.7% in [14]; 112% in experiment [15]; 101% in experiment [16]; 105% in experiment [17]. Moreover, the growth in [18] is 110%.
Turning to `COc1cc2c(cc1I)-c1c(cc(OC)c(OC)c1OC)CC[C@@H]2NC(C)=O`, the growth is 9.91% (active) in experiment [1]; 72.4% in experiment [2]; -6.61% (active) in [3]; 29.8% in experiment [4]; -1.65% (active) in experiment [6]; -30.6% (active) in [7]. Moreover, the growth in [8] was 56.7%; in experiment [9], -12.9% (active); in [10], 9.35% (active); in [19], 27.7%; in [12], 28%; in experiment [13] it was 17.3%. For the same compound, the growth in experiment [14] is 27.2%; in [15], 2.44% (active); in [16] it was 16.4%; in [17], 33.8%; in experiment [18] it was 41.6%.
In the case of `CCCCCCCCCCCCCCCC1=NCC[N+]1(CCO)CCO`, the growth in experiment [1] is 1.44% (active); in experiment [2], 108%; in experiment [3] it was 36.7%; in experiment [4], 34.9%; in experiment [6], 76.7%; in experiment [7] it was 73.3%. In addition, the growth in experiment [8] is 102%; in [9], 7.86% (active); in experiment [10], 31.9%; in experiment [11], 12.4%; in experiment [19], 46.9%; in experiment [12] it was 97.6%. The growth in experiment [13] was 39.4%; in [14], 32.1%; in [15] it was 89.6%; in experiment [16] it was 76.2%; in experiment [17] it was 5.42% (active); in [18], 115%.
On to `C=CCN(CCOC(=O)c1ccc([N+](=O)[O-])cc1)CCOC(=O)c1ccc([N+](=O)[O-])cc1`, for which the growth in [1] is 92.3%; in [2], 98.8%; in experiment [3] it was 96.2%; in [4], 138%; in experiment [5], 98%; in experiment [6], 107%. The growth in [7] is 110%; in [8] it was 97.8%; in experiment [9], 105%; in experiment [10] it was 118%; in experiment [11] it was 111%; in experiment [19] it was 83.7%. Besides, the growth was 108% in experiment [12]; 103% in experiment [13]; 85.4% in experiment [14]; 94.8% in experiment [15]; 110% in experiment [16]; 88.8% in experiment [17]. In [18], the growth is 106%.
Take `CCCCC(CCc1ccccn1)C(=O)c1ccccc1` (centres undefined): the growth is 116% in [1]; 119% in experiment [2]; 104% in [3]; 109% in experiment [4]; 122% in experiment [5]; 104% in experiment [6]. Further, the growth in experiment [7] is 107%; in experiment [8], 123%; in experiment [9] it was 108%; in [10] it was 107%; in experiment [11] it was 109%; in experiment [19] it was 89.8%. Besides, the growth is 114% in [13]; 98.2% in experiment [14]; 103% in [15]; 107% in [16]; 96.5% in experiment [17]; 108% in experiment [18].
Take `CC(C)(C)NC(=O)C(OC(=O)C1CCc2cc(F)ccc2O1)c1ccccc1Cl` (centres undefined): the growth was 103% in experiment [1]; 94.4% in experiment [2]; 92.4% in experiment [3]; 96.3% in [4]; 95.4% in [6]; 108% in experiment [7]. In addition, the growth was 106% in experiment [8]; 94.9% in [9]; 98.7% in experiment [10]; 103% in [11]; 97.1% in [12]; 102% in [13]. The growth in experiment [14] was 92.4%; in [15], 94.5%; in [16], 87.6%; in experiment [17] it was 102%; in [18], 108%.
Take `O=C(CCCCCCc1nc2ccc(Br)cc2[nH]1)NO`: the growth in experiment [1] is 6.07% (active); in experiment [2] it was -6.27% (active); in [3] it was 2.73% (active); in [4] it was -78.3% (active); in experiment [5], 11.1%; in [6], -17.2% (active). Also, the growth is 17.8% in experiment [7]; -11% (active) in experiment [8]; -16.1% (active) in experiment [9]; 35.9% in experiment [10]; 1.25% (active) in [11]; -2.57% (active) in experiment [19]. Further, the growth in [12] is 1.94% (active); in [13] it was -15.4% (active); in experiment [14] it was 16.7%; in experiment [15], -81.5% (active); in experiment [16] it was -79.8% (active); in experiment [17], -98.9% (active). For the same compound, the growth in experiment [18] was -16.7% (active).
On to `O=C(Nc1cccc(Cl)c1)Nc1cc(C(F)(F)F)ccc1Cl`, for which the growth is 16.4% in [1]; 5.85% (active) in experiment [2]; 25.5% in experiment [3]; 40.7% in [4]; 41.8% in experiment [5]; -1.4% (active) in [6]. In addition, the growth was 43.5% in experiment [7]; 19.6% in [8]; 18.2% in experiment [9]; 9.83% (active) in experiment [10]; 4.03% (active) in experiment [11]; 18.2% in [19]. The growth was 16.6% in [12]; 6.86% (active) in experiment [13]; -3.53% (active) in experiment [14]; 24.4% in experiment [15]; -8.9% (active) in experiment [16]; -11.8% (active) in experiment [17]. Moreover, in [18], the growth was 25.5%.
Consider `O=c1c2sc3ccccc3c2nnn1-c1ccc(F)c(Cl)c1`, for which the growth in experiment [1] is 49.7%; in experiment [2] it was 58%; in experiment [3], 27.5%; in [4] it was 47.3%; in experiment [6], 4.36% (active); in experiment [7], 65.4%. Also, the growth in experiment [8] is 64.1%; in experiment [9], 74.7%; in experiment [10], 56.7%; in [11], 69.9%; in experiment [19], 39.5%; in [12], 61.1%. Further, the growth is 59.1% in experiment [13]; 67.3% in [15]; 78.4% in experiment [16]; 58.1% in experiment [17]; 72.7% in [18].
